D2 ag-1: human D2 receptor agonism in beta-arrestin assay; P14416; DiscoveRx PathHunter D2 beta-arrestin, luminescence, 90 min; 100% = 57 uM dopamine signal; activation, % (concentration not given with the values); 360,000 tested, 0.084% active; AID 624465; in the data active = activation above about 40%
Target sequence (P14416 whole entry, looked up): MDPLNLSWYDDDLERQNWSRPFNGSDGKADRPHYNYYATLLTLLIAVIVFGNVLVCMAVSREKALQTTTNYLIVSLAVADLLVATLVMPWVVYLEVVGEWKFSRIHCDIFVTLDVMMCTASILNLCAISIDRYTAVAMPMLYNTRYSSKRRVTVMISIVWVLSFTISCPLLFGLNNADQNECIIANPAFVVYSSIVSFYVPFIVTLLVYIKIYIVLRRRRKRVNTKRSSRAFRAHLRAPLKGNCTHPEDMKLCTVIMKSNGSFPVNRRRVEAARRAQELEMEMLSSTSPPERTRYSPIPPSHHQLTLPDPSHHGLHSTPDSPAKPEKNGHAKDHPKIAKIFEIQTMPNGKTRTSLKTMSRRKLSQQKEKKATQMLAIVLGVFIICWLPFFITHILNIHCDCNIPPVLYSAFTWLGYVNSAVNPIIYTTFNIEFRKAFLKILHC
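Agonist mode: compounds alone added to overnight-plated D2 PathHunter cells for 90 min at 37 C, with 57 uM final dopamine (EC100) defining full response. Beta-arrestin recruitment detected by chemiluminescent reagent, read after 1 h at ambient temperature.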
D2 PAM-1: positive allosteric modulators of human D2 dopamine receptor; 360,000 tested, 0.23% active; potentiation, % (concentration not given with the values); DiscoveRx D2 beta-arrestin cells, luminescence, 90 min; 100% = 57 uM dopamine signal; in the data active = potentiation above about 50%
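D2 cells co-treated with compound plus 50 nM dopamine (EC20) for 90 min at 37 deg C to detect potentiation. Beta-arrestin recruitment was read as enzyme-fragment luminescence after 1 h at ambient temperature. Full response was set by 57 uM dopamine.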
D2 antagonist: D2 dopamine receptor (human) antagonism; HEK293 TREx D2 cells, calcium flux, dopamine EC80; AID 485344; 340,000 tested, 2% active; inhibition, % at 10 µM; P14416; in the data active = inhibition above about 30%; inactive = below that, where a call was filed; note: 0% is about no effect
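Measurement of antagonist activity uses fluorescent calcium dye in inducible HEK293 T-REx D2 cells: 10 s baseline, compound addition with 180 s read, EC80 dopamine addition with a further 180 s read.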
D2 ag-2: D2 dopamine receptor (human) agonism | P14416 | HEK293 T-REx D2 cells, calcium flux agonist mode | activation, % at 2 µM | 340,000 tested, 0.53% active;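 active = activation over 3 SD above normal in the single-dose calcium agonist read, cut at about 30% in these data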; note: 0% is about no effect
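Tetracycline-induced HEK293 T-REx cells with force-coupled D2 receptor, plated overnight at 30 C, loaded with no-wash calcium dye. After a 10 s baseline, compound was pin-added and calcium flux read kinetically for 180 s; calcium rises flagged agonists.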
D2 PAM-2: D2 dopamine receptor (human) potentiation; P14416; 340,000 tested, 0.34% active; potentiation, % at 10 µM; HEK293 T-REx D2, calcium flux, EC20 dopamine potentiation; AID 485347;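 active = potentiation over 3 SD above the plate norm, cut at about 30% in these data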; note: 0% is about no effect
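Potentiation of an EC20 dopamine calcium response measured kinetically over 180 s, after a preceding 180 s compound-only read flagging agonists. Cells: inducible Hek293 Trex D2 line, 4000/well, cultured overnight at 30 C before dye loading.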
Numbers without * were called inactive; x = no result given. Compounds with a hit are over-represented: about 2.4% of the library has one in this group of screens.

SMILES	D2 ag-1	D2 PAM-1	D2 antagonist	D2 ag-2	D2 PAM-2
COc1cccc(C2CC(=O)N(c3ccc(F)cc3)C3=C2C(=O)OC3)c1OC (stereo not given)	x	x	x	0	15
CCCn1c(CN2CCN(c3ccc(OC)cc3)CC2)nc2c1c(=O)[nH]c(=O)n2C	x	x	x	0	0
CCOC(=O)C1(CC2CCCCO2)CCN(Cc2ccc(OC)cc2F)CC1 (stereo not given)	-3	-15	61*	-1	-21
CC1CCN(CCOCCOc2ccc(Cl)cc2Br)CC1	-2	-31	69*	0	-21
O=C(O)CCC(=O)NNC(=O)CCC(=O)Nc1ccccc1	-1	-3	40*	0	-5
COC(=O)c1ccc(C)c(NC(=O)CCc2ccc(OC)cc2)c1	0	-7	-11	-1	-3
CCC(C)(C)C(=O)Nc1ncc(S(=O)(=O)c2ccc([N+](=O)[O-])cc2)s1	7	88*	-14	6	31*
Cc1cc(/C=N/NC(N)=S)c(O)c(/C=N/NC(N)=S)c1	-6	-8	-14	45*	8
COc1cc2oc(=O)c(CC(=O)NCCc3ccccc3)c(C)c2cc1Cl	x	x	x	0	1
COc1ccc(C(CNC(=O)C(CCSC)NC(=O)c2ccccc2Cl)N2CCCC2)cc1 (stereo not given)	-4	-21	-4	-1	-3
Cc1ccccc1C(=O)NC1CCN(C(=O)N2CCOCC2)CC1	-1	-3	12	0	36*
Cc1ccn2c(=O)nc(SCC(=O)Nc3cc(C)on3)nc2c1	-1	1	42*	-1	-10
O=C(NCc1cccnc1)c1nn(-c2ccc(F)cc2)nc1CO	x	x	x	-1	16
CC(=O)NCCCC(=O)NNC1CC(=O)N(c2cccc(Cl)c2)C1=O (stereo not given)	-4	-5	37*	0	0
Cc1ccc(CNC(=O)CN(C)S(=O)(=O)c2ccc3c(c2)c(=O)n(C)c(=O)n3C)cc1	x	x	x	x	1
O=C(CCN1C(=O)CSc2ccccc21)Nc1ccc(OC(F)(F)F)cc1	-1	-4	51*	0	-17
Cc1nn(C)c(C)c1N1C(=O)c2cccc3c(N)ccc(c23)C1=O	-1	-4	26	115*	2
CCOC(=O)c1nnc2c(-c3ccc(Cl)cc3)c(C)nn2c1C	x	x	x	1	-3
O=C(CN1CCN(Cc2ccccc2)CC1)NC(=O)NC1CCCCC1	-4	-20	-4	0	13
COc1ccc(/C(N)=N/OC(=O)c2ccc([N+](=O)[O-])c(C)c2)cc1OC	2	-5	-11	0	-4
Cc1cccc2c1N(Cc1ccccc1OCCC(C)C)C(=O)C2=O	x	x	x	-1	0
Cc1cc(=O)oc2c3c(cc(OCC(=O)NCC(=O)N[C@H](C(=O)O)C(C)C)c12)OC(C)(C)CC3	1	3	30*	0	14
OCCN(CCO)c1nc(N2CCCCC2)c2nc(N(CCO)CCO)nc(N3CCCCC3)c2n1	8	-7	22	42*	-10
CC1CN(c2ccc(Cl)cc2)c2nc3c(c(=O)n(CC(=O)O)c(=O)n3C)n2C1 (stereo not given)	x	x	x	0	-7
O=C(Nc1cccc2nsnc12)c1ccc(-c2cccc(Cl)c2)o1	1	51*	-10	-1	1
SMILES	D2 ag-1	D2 PAM-1	D2 antagonist	D2 ag-2	D2 PAM-2
CN1CCC(NC(=O)c2cccc(Oc3ccccc3)c2)CC1	-4	-38	70*	-1	-8
O=C(c1cc2cc3ccc(Cl)cc3nc2o1)N1CCN(c2cccc(Cl)c2)CC1	x	x	x	1	3
COc1cc(N)c(Cl)cc1C(=O)OCC(=O)N1CCCC1	-13	-9	32*	1	-12
CCOC(=O)c1c(NC(=O)c2cc(=O)c3cc(C)ccc3o2)sc2c1CCCC2	x	x	x	1	-4
CCOC(=O)N1CCN(C(=O)c2ccc3c(c2)N(Cc2ccccc2F)C(=O)c2ccccc2S3(=O)=O)CC1	x	x	x	0	2
CCN(CCCc1ccccc1)CCCc1ccccc1	-9	-32	83*	2	-31
O=C1C(=Cc2ccncc2)CCCc2ccccc21	-4	-10	x	x	x
c1ccc(CN2C3=NCCCN3c3ccccc32)cc1	3	-15	-25	-3	12
O=C(Cn1c(=O)[nH]c2ccccc2c1=O)N1CCN(Cc2ccc3c(c2)OCO3)CC1	1	-21	4	1	1
CC(=O)c1ccc(OCC(O)CN2CCOCC2)cc1 (stereo not given)	-4	-12	9	0	-12
c1coc(CNC2CCCCC2)c1	-3	-2	-13	-1	32*
O/N=C1/CCc2nonc2/C1=N/O	10	-12	39*	0	1
COc1ccc([N+](=O)[O-])cc1C(=O)C(=O)c1ccccc1	-6	-5	-4	-1	18
COc1cc(-c2cc(=O)c3c(O)c(OC)c(OC)c(O)c3o2)ccc1O	9	88*	0	0	17
O=C(CSc1nnc(C2CC2)n1Cc1ccccc1)c1ccc(S(=O)(=O)N2CCOCC2)cc1	1	6	46*	-3	10
COc1cccc(NC(=O)Cn2c(=O)n(C)c(=O)c3sc4c(c32)COC(C)(C)C4)c1	-1	-5	43*	0	-11
COCCn1c(-c2ccc(NC(C)=O)cc2)nc2c1c(=O)[nH]c(=O)n2CC(C)C	-2	-3	31*	0	0
CC(C)(C)c1ccc(C(=O)NC2CCN(Cc3ccccc3)CC2)cc1	-3	-35	54*	1	-21
Cc1ccc(OCC(O)CN2CCN(CC(O)COc3ccc(C)cc3)CC2)cc1 (stereo not given)	-1	-26	9	1	6
CN(C)c1ccc(-c2nnc(SCC3CCCO3)n2C)cc1 (stereo not given)	1	-6	32*	0	3
O=C(COC(=O)CCCC1=NS(=O)(=O)c2ccccc2N1)Nc1ccccc1	-5	-19	3	0	38*
O=c1nc2s/c(=C\c3ccco3)c(=O)n2nc1Cc1ccc(F)cc1	0	-8	35*	1	6
Cc1cc(C)c2c(=O)cc(C(=O)Nc3sc4c(c3C(=O)NCc3ccccc3)CCCC4)oc2c1	x	x	x	1	1
CCN(CC)C(=O)NC1CC2CCCC(C1)N2Cc1ccccc1 (stereo not given)	3	-35	92*	0	-40

Screens: PubChem, National Center for Advancing Translational Sciences (NCATS)
